Measurements: PubChem BioAssay (NCI)
Compounds without any hit were thinned out: in the full panel of roughly 83,000, 20% have a hit.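 96-well plates, one dose, 48 hours. Percent growth reported; active if below 10.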 Unmarked numbers belong to inactive results. The source made the active and inactive calls.

Each compound was assayed on HL-60(TB) leukemia (assay: NCI-60 one-dose screen, 48 h (100 = growth as untreated, 0 = no growth, -100 = all killed)). Details: 10 µM unless noted.

Question: Which growth does the source give for `CNc1nc(C)c(-c2nc(Nc3cccc(S(N)(=O)=O)c3)ncc2F)s1` here?
Answer: -47.9% (active)

Question: How did the growth turn out when `O=C(/C=C/c1ccc(Cl)nc1)c1ccc(Cl)cc1Cl` was run?
Answer: 67.4%

Question: Which growth does the source give for `Cc1ccc(-c2cc(-c3ccc(C)cc3)nc(NCCNc3ccnc4cc(Cl)ccc34)n2)cc1` here?
Answer: -44.6% (active)

Question: With `Cc1cc(OCCO)cc(C)c1Cl` as the compound, how does the growth read?
Answer: 100%

Question: `COc1cc2c(c(OC)c1OC)C(=O)/C(=C/c1cc(C)c(O)c(C)c1)S2` was tested. Which growth did it give?
Answer: 13.6%

Question: Which growth does the source give for `CCCCC(=O)Nc1nc2ccc(SCCC)cc2s1` here?
Answer: 19.5%

Question: How did the growth turn out when `CNC(=O)c1cc(Oc2ccc(NC(=O)Nc3cc(C(C)(C)C)nn3-c3ccc4ncccc4c3)c(F)c2)ccn1` was run?
Answer: -43.2% (active)

Question: How did the growth turn out when `S=C(c1ccccc1)N1CCN(c2cccc(Cl)c2)CC1` was run?
Answer: 90.5%

Question: With `Cc1csc(N/N=C/c2ccncc2)n1` as the compound, how does the growth read?
Answer: 92.6%

Question: Which growth does the source give for `CC(=O)c1nc2ccccc2n1CCNC(N)=O` here?
Answer: 80.5%

Question: For `C1CN(CC2CCC(CN3CCOCC3)O2)CCO1` (centres undefined), which growth is on record?
Answer: 87%

Question: Which growth does the source give for `COC(=O)c1nc(-c2ccccc2)oc1S(=O)(=O)NCC(c1ccc(Cl)cc1)N1CCCCC1` (centres undefined) here?
Answer: 17.5%

Question: How did the growth turn out when `O=C(O)C(Cc1ccccc1)C(=O)O` was run?
Answer: 107%

Question: With `O=C(/C(=C\c1c(-c2ccccc2)[nH]c2ccccc12)S(=O)(=O)c1ccccc1)c1ccccc1` as the compound, how does the growth read?
Answer: -18.2% (active)

Question: For `c1ccc2c(-c3c[nH]c4ccccc34)c3c(cc2c1)[nH]c1ccccc13`, which growth is on record?
Answer: 51.5%

Question: `Cc1ccc(-c2csc(NC(=O)CCCCl)n2)cc1` was tested. Which growth did it give?
Answer: 109%

Question: How did the growth turn out when `COc1ccc(/C=N/C2=C(C#N)C(c3ccccc3)c3c(ccc4ccccc34)O2)cc1` (centres undefined) was run?
Answer: -18.1% (active)

Question: How did the growth turn out when `CCOc1cc2ncc(C#N)c(Nc3ccc(OCc4cccc(F)c4)c(Cl)c3)c2cc1NC(=O)CC1CCSS1` (centres undefined) was run?
Answer: 54.8%

Question: For `CCCCCCCCCCC/C=C\C[C@H](O)C/C=C1/C(=O)C=C[C@@H]1C/C=C\CCCC(=O)OC`, which growth is on record?
Answer: -20% (active)

Question: How did the growth turn out when `CCCCn1c(C(=O)c2c[nH]c3ccccc23)n[nH]c1=S` was run?
Answer: 90.8%

Question: Which growth does the source give for `COc1cc2oc(-c3cccc(C(=O)Nc4ccc(Br)cc4)c3)cc(=O)c2c(OC)c1OC` here?
Answer: 38.6%

Question: For `Cc1c2cnccc2c(C)c2c1c1cc(O)ccc1n2C(C)C`, which growth is on record?
Answer: 0.765% (active)

Question: For `CCOC(=O)c1ccc2c(c1)nc(/C=C/c1ccc(Cl)cc1)n2-c1cc(C(C)(C)C)[nH]n1`, which growth is on record?
Answer: 73.1%

Question: With `COc1ccc(-c2noc(C(=O)O)c2-c2cc(OC)c(OC)c(OC)c2)cc1` as the compound, how does the growth read?
Answer: -38.5% (active)

Question: For `CCOc1cc(/C=N\NC(=O)N/N=C/c2ccc(O)c(OCC)c2)ccc1O`, which growth is on record?
Answer: -22.2% (active)

Question: Which growth does the source give for `Cc1ccccc1CNc1ncnc2[nH]ncc12` here?
Answer: 49.2%

Question: How did the growth turn out when `Cc1nc(NN)c([N+](=O)[O-])c(NN)n1` was run?
Answer: 68.1%

Question: `COc1ccc(C2N(c3cc(OC)c(OC)c(OC)c3)C(=O)C2(F)F)cc1F` (centres undefined) was tested. Which growth did it give?
Answer: 0.936% (active)

Question: `CC(Oc1ccc(Cl)cc1)c1ccccc1` (centres undefined) was tested. Which growth did it give?
Answer: 93.6%

Question: Which growth does the source give for `COc1cc(/C=C\c2cc(OC)c(OC)c(OC)c2)cc(NC(=O)/C=C/c2cc(OC)c(OC)c(OC)c2)c1OC` here?
Answer: -6.4% (active)

Question: `COc1ccc(OC)c([N+](=O)[O-])c1C=O` was tested. Which growth did it give?
Answer: 88.2%

Question: How did the growth turn out when `COc1c(Cl)c2c(c(OC)c1OC)-c1ccc(SC)c(=O)cc1[C@@H](NC(=O)OCC(F)(F)F)CC2` was run?
Answer: -35.4% (active)

Question: For `COc1ccc(CN2c3ccccc3Oc3ccccc32)cc1O`, which growth is on record?
Answer: 15.6%

Question: `COc1ccc(C2CC(c3ccc(OC)cc3O)=NN2c2ccc(S(N)(=O)=O)cc2)cc1` (centres undefined) was tested. Which growth did it give?
Answer: -23.2% (active)

Question: With `Cn1cc(-c2csc(-c3c[nH]c4ccc(F)cc34)n2)c2ccnc(Cl)c21` as the compound, how does the growth read?
Answer: 72%

Question: For `O=[N+]([O-])c1cccc(/C=N/NC(=S)NC23CC4CC(CC(C4)C2)C3)c1`, which growth is on record?
Answer: 101%

Question: With `CN1CCN(Cc2ccc(NC(=O)c3[nH]ncc3Nc3cc(OC4CCCC4)ncn3)cc2)CC1` as the compound, how does the growth read?
Answer: -12.7% (active)

Question: Which growth does the source give for `O=C(Oc1ccc(Cl)cc1[N+](=O)[O-])Oc1ccc(Cl)cc1[N+](=O)[O-]` here?
Answer: 95.7%

Question: Which growth does the source give for `O=C(c1ccccc1)c1ccco1` here?
Answer: 86.1%
